Experiment [1] can be described thus: Human pregnane X receptor (PXR) small molecule agonists, qHTS cell viability counter screen (AID 1346977). Also: nearly all actives have a fitted effect of over 50% in size. Also: potency is read from the fitted curve at half-maximal effect. A digest of the protocol:
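PXR-Luc HepG2 cells in medium with 5% charcoal-stripped FBS were pre-incubated 5hr, then exposed to compounds for 24hr at 37C. Viability was read in the same wells by CellTiter-Fluor fluorescence, reagent added after 23hr with a 1hr incubation.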
For orientation: qHTS replaces the single test concentration by a dilution series.

The nature of experiment [2]: Caspase-3/7 induction in HepG2 cells by small molecules, qHTS cell viability counter screen (AID 1346981). Also: nearly all actives have a fitted effect of over 30% in size. Also: potency is read from the fitted curve at half-maximal effect. The gist of the method:
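After a 5-hr attachment period at 37 C and 5% CO2, wild-type HepG2 cells received compounds in DMSO. Sixteen hours later CellTiter-Fluor was dispensed and the fluorescent signal quantified after a further hour.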

For experiment [3], the target named is Nuclear receptor subfamily 1 group I member 2 (Homo sapiens) (UniProt O75469). Briefly: Human pregnane X receptor (PXR) small molecule agonists, qHTS assay (AID 1346982). Also: nearly all actives have a fitted effect of over 35% in size. Also: potency is read from the fitted curve at half-maximal effect. As to activation: % is scaled to controls: 0 for no effect and ±100 for the full control effect. The gist of the method:
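Tox21 qHTS; PXR-Luc HepG2; compounds pinned from DMSO; 24 hr, 37 C; ONE-Glo luciferase detection, 30 min room temperature.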

Experiment [4] addresses Cytochrome P450 2D6 (Homo sapiens) (UniProt P10635). The experiment in a line: Cytochrome P450 Family 2 Subfamily D Member 6 (CYP2D6) small molecule antagonists: luciferase reporter qHTS assay (AID 1671196). Also: nearly all actives have a fitted effect of over 50% in size. Also: potency is read from the fitted curve at half-maximal effect. The gist of the method: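 Room-temperature luminescent CYP2D6 activity assay: compound preincubated 10 min with enzyme–substrate mix, NADPH-initiated reaction 1 h, detection reagent 20 min before reading.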
A general note: A reporter such as luciferase makes a cellular process visible.

In experiment [5] the target is Cytochrome P450 1A2 (Homo sapiens) (UniProt P05177). The experiment in a line: Cytochrome P450 Family 1 Subfamily A Member 2 (CYP1A2) small molecule antagonists: luciferase reporter qHTS assay (AID 1671199). Also: nearly all actives have a fitted effect of over 50% in size. Also: potency is read from the fitted curve at half-maximal effect. A digest of the protocol:
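Room-temperature CYP1A2 reaction with proluciferin substrate: compounds added from DMSO, 10 min preincubation, NADPH regeneration for 1 h. Luciferin detection reagent then added; luminescence recorded as RLU.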

The target in experiment [6] is Voltage-gated inwardly rectifying potassium channel KCNH2 (Homo sapiens) (UniProt Q12809). The experiment in a line: Human Ether-a-go-go-Related Gene (hERG) channel small molecule antagonists: fluorescence cell-based qHTS assay (AID 1671200). Also: nearly all actives have a fitted effect of over 50% in size. Also: potency is read from the fitted curve at half-maximal effect. A digest of the protocol: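 U2OS cells expressing the channel were plated at 1000 cells/well, incubated overnight at 37 C, then loaded with FluxOR II thallium-sensitive dye for 1 h at room temperature in the dark, with a further 10 min at room temperature before stimulation.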
Voltage-gated inwardly rectifying potassium channel KCNH2 (Homo sapiens), sequence (Q12809 whole entry, looked up): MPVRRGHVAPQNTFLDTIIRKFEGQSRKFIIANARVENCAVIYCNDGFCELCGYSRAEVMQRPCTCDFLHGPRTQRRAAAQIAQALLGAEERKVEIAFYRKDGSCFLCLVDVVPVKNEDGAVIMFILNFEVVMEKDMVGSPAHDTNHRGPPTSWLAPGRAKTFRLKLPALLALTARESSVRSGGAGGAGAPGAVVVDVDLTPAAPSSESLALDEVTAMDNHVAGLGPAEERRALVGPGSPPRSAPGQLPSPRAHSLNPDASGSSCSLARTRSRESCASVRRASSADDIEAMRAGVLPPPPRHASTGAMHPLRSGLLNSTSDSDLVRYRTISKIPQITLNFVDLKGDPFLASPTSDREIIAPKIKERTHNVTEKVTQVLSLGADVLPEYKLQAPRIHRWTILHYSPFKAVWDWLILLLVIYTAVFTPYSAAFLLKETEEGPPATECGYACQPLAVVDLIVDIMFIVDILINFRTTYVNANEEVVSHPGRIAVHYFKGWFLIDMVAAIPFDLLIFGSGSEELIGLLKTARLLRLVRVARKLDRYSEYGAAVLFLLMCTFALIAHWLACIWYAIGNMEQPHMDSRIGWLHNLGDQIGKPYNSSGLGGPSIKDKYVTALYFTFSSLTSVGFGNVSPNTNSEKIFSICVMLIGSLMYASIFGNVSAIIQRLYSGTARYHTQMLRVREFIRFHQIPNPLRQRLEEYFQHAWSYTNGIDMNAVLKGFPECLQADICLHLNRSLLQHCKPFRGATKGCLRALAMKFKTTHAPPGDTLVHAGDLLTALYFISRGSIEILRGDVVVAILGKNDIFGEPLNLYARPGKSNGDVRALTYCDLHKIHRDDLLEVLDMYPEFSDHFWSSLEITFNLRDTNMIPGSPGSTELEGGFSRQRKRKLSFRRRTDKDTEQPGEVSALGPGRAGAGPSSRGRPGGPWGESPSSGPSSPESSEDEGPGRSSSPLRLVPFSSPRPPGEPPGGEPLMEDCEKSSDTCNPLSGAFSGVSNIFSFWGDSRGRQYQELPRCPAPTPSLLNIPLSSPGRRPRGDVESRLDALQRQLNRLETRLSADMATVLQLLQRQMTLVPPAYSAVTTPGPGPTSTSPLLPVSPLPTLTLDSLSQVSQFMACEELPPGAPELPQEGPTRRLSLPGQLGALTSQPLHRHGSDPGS
(In general: hERG is a cardiac potassium channel; its block is linked to QT prolongation.)

Experiment [7] in a line: Caspase-3/7 induction in HepG2 cells by small molecules, qHTS assay (AID 1346978). Also: % is scaled to controls: 0 for no effect and ±100 for the full control effect; nearly all actives have a fitted effect of over 15% in size. A digest of the protocol:
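Wild-type HepG2 cells (2,000/well) were settled 5 h at 37 C, 5% CO2, then exposed to compounds in DMSO for 17 h. Caspase-3/7 activity was read by luminescence 30 min after adding Caspase-Glo 3/7 reagent at room temperature.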

A short description of experiment [8]: Caspase-3/7 induction in CHO-K1 cells by small molecules, qHTS cell viability counter screen (AID 1346979). Also: % is scaled to controls: 0 for no effect and ±100 for the full control effect; nearly all actives have a fitted effect of over 35% in size. The gist of the method:
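Wild-type CHO-K1 cells were seeded at 1,500 per well, rested 5hr at 37 C, then exposed to compounds in DMSO. After 16hr, CellTiter-Fluor reagent was added and fluorescence read 1hr later as the viability measure.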

Experiment [9] is described as follows: Caspase-3/7 induction in CHO-K1 cells by small molecules, qHTS assay (AID 1346980). Also: % is scaled to controls: 0 for no effect and ±100 for the full control effect; nearly all actives have a fitted effect of over 15% in size. A digest of the protocol: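 Wild-type cells were seeded at 1,500 per well and settled 5 hr at 37 C, 5% CO2, then exposed to DMSO-dissolved compounds for 17 hr. Caspase-Glo 3/7 reagent was added, and luminescence was read after 30min at room temperature.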
For experiment [10], the target named is Acetylcholinesterase (Homo sapiens) (UniProt P22303). The experiment in a line: Acetylcholinesterase (AChE) small molecule antagonists: colormetric cell-based qHTS assay (AID 1347395; calls by dose curve; also: nearly all actives have a fitted effect of over 30% in size; also: potency is read from the fitted curve at half-maximal effect). A digest of the protocol: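 SH-SY5Y cells, plated overnight at 37 C, were exposed to compounds for 30 min at 37 C and 5% CO2. Acetylthiocholine plus DTNB was then added, and thiocholine from endogenous AChE was quantified colorimetrically after 90 min at 37 C.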
Acetylcholinesterase (Homo sapiens), sequence (P22303 whole entry, looked up): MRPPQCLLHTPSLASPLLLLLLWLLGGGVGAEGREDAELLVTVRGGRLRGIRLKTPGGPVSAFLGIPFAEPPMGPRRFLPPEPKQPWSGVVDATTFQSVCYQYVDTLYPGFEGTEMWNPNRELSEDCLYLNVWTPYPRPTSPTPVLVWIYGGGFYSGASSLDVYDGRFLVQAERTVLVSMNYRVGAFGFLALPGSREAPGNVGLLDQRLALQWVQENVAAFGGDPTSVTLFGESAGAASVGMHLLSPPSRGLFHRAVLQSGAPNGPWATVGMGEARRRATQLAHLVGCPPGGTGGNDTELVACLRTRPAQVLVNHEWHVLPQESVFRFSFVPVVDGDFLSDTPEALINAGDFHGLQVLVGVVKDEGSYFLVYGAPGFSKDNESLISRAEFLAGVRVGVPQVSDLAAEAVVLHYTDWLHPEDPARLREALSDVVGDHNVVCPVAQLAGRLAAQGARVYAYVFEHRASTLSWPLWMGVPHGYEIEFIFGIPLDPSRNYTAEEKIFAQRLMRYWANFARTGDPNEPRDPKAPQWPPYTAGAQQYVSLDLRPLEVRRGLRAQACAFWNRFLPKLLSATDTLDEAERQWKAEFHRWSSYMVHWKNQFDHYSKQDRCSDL

For experiment [11] the target is unchanged. Briefly: Acetylcholinesterase (AChE) small molecule antagonists: enzyme-based qHTS assay (AID 1347397; calls by dose curve; also: % is scaled to controls: 0 for no effect and ±100 for the full control effect; nearly all actives have a fitted effect of over 55% in size). The following applies: Potency: AChE enzyme activity inhibition. A digest of the protocol: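 Compound or DMSO vehicle was pin-transferred onto recombinant human AChE (50 mU/mL as dispensed) and left 30 min at room temperature. Acetylthiocholine with DTNB then started the reaction, read colorimetrically 10 min later.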

The target is the same in experiment [12]. The experiment in a line: Acetylcholinesterase (AChE) small molecule antagonists: fluorescence cell-based qHTS assay (AID 1347398; calls by dose curve; also: nearly all actives have a fitted effect of over 50% in size; also: potency is read from the fitted curve at half-maximal effect). To be noted: Potency: AChE activity. The gist of the method:
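Using neuroblastoma SH-SY5Y cells as the enzyme source, test chemicals are preincubated 30 min at 37 C; AChE-driven acetylthiocholine cleavage is then quantified by thiocholine-dependent Thiolite Green fluorescence after 40 min at room temperature.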

For experiment [13] the target is unchanged. Briefly: Acetylcholinesterase (AChE) small molecule antagonists: enzyme-based qHTS assay with human liver microsomes (AID 1347399; calls by dose curve; also: % is scaled to controls: 0 for no effect and ±100 for the full control effect; nearly all actives have a fitted effect of over 60% in size). To be noted: Potency: qHTS inhibition. A digest of the protocol: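 Recombinant human AChE (50 mU/mL in the enzyme mix) and human liver microsomes (0.25 mg/mL final) were preincubated with compound and NADPH (0.25 mg/mL final) for 30 min at 37 C. Acetylthiocholine/DTNB was then added; thiocholine was read colorimetrically after 10 min at room temperature.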

Experiment [14] deals with Cytochrome P450 2C9 (Homo sapiens) (UniProt P11712). The experiment in a line: Cytochrome P450 Family 2 Subfamily C Member 9 (CYP2C9) small molecule antagonists: luciferase reporter qHTS assay (AID 1671198). Also: nearly all actives have a fitted effect of over 50% in size. Also: potency is read from the fitted curve at half-maximal effect. The gist of the method:
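CYP2C9 activity was measured with a P450-Glo proluciferin substrate. Enzyme–substrate mix was held with compound for 10 min at room temperature, then NADPH regeneration solution was added for 1 h at 37C. Luciferin product was read as luminescence.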

In experiment [15] the target is Cytochrome P450 3A4 (Homo sapiens) (UniProt P08684). Briefly: Cytochrome P450 Family 3 Subfamily A Member 4 (CYP3A4) small molecule antagonists: luciferase reporter qHTS assay (AID 1671201). Also: nearly all actives have a fitted effect of over 50% in size. Also: potency is read from the fitted curve at half-maximal effect. The gist of the method:
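P450-Glo CYP3A4 system with proluciferin substrate; compounds preincubated 10 min RT with enzyme-substrate mix, then NADPH regeneration added for 1 h RT. Detection reagent 20 min, luminescence read as relative luminescence units.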

In experiment [16] the target is Cytochrome P450 2C19 (Homo sapiens) (UniProt P33261). Briefly: Cytochrome P450 Family 2 Subfamily C Member 19 (CYP2C19) small molecule antagonists: luciferase reporter qHTS assay (AID 1671197). Also: nearly all actives have a fitted effect of over 65% in size. Also: potency is read from the fitted curve at half-maximal effect. A digest of the protocol: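 CYP2C19 P450-Glo, 1536-well qHTS. Cpd + enzyme/proluciferin substrate 10 min RT; + NADPH regen, 37C 1 h; stop with luciferin detection reagent, 20 min RT, luminescence (RLU). Pos ctrl ketoconazole.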
Cytochrome P450 2C19 (Homo sapiens), sequence (P33261 whole entry, looked up): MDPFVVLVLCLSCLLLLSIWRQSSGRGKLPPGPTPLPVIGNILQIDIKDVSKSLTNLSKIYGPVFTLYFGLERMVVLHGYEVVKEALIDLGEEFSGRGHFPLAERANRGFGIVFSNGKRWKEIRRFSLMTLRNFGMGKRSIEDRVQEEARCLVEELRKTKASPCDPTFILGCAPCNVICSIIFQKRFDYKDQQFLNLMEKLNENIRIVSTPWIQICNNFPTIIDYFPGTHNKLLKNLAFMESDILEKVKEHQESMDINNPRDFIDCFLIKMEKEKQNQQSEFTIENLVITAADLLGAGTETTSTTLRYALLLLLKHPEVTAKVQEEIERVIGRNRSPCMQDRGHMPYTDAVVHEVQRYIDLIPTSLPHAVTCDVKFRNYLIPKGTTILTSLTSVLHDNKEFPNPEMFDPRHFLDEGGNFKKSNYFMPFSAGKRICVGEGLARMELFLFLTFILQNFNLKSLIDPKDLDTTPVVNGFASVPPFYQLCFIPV

The target in experiment [17] is Nuclear receptor subfamily 1 group I member 2 (Rattus norvegicus) (UniProt Q9R1A7). The experiment in a line: Rat pregnane X receptor (rPXR) activation by small molecules, qHTS assay (AID 1346983). Also: % is scaled to controls: 0 for no effect and ±100 for the full control effect; nearly all actives have a fitted effect of over 20% in size. The following applies: rPXR luciferase reporter cells, One-Glo luminescence, 24 h; max activation: stronger effect = higher value. A digest of the protocol:
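Cell-based rPXR luciferase reporter assay, 2,000 cells per well, rested 5hr at 37 C before compound addition in DMSO, then 24 hr at 37 C. One-Glo reagent was added and luminescence read after 30 min at room temperature.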

Experiment [18] deals with Nuclear receptor subfamily 1 group I member 2 (Homo sapiens) (UniProt O75469). The experiment in a line: CYP3A4 induction through human pregnane X receptor (PXR) by small molecules, qHTS assay (AID 1346984). Also: potency is read from the fitted curve at half-maximal effect; nearly all actives have a fitted effect of over 40% in size. A digest of the protocol: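 Cells (DPX-2; HepG2 with PXR element plus CYP3A4-promoter luciferase) settled 5hr, then were treated 24hr at 37C. A 3hr, 3uM-final Luciferin-IPA step preceded luminescence measurement with One-Glo.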
Nuclear receptor subfamily 1 group I member 2 (Homo sapiens), sequence (O75469 whole entry, looked up): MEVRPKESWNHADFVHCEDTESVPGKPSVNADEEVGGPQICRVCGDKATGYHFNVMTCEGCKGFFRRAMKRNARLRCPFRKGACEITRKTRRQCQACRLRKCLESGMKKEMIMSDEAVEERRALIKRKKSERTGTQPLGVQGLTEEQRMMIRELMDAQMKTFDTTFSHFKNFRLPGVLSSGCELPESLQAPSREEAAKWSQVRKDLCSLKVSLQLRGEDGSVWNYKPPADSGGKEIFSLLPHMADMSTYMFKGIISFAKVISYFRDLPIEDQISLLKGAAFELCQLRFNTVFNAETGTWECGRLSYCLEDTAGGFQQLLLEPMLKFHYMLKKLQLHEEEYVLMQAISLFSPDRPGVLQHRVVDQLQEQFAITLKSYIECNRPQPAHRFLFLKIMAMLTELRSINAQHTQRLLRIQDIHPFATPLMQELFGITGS

The target is the same in experiment [19]. Briefly: Human pregnane X receptor (PXR) activation by small molecules, qHTS assay (AID 1346985). Also: % is scaled to controls: 0 for no effect and ±100 for the full control effect; nearly all actives have a fitted effect of over 40% in size. The gist of the method:
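DPX-2 cells (HepG2 co-transfected with a PXR response element and a CYP3A4-promoter luciferase construct) were seeded at 2,000 per well, rested 5 hr at 37C, then exposed to DMSO-dissolved compounds for 24 hr. Activation was read as luciferase luminescence.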

Molecules are shown by their SMILES. Several values for one entry are separate records, joined by “and”; a condition that tells them apart may be missing. Equal entries are not always repeated. Records with an inconclusive call do not appear. Where a structure was tested more than once in an assay, its records may differ in their call. Activity calls are given as the source filed them. Unless noted, calls follow the shape of the dose curve; as a rule, active = well fitted curve in the direction sought with a large enough effect in the repeat runs; inconclusive = weak or mixed curves; inactive = no such curve, though single readings can be large; an effect the other way counts as inactive or inconclusive.

Cytochrome P450 2C9 (Homo sapiens), sequence (P11712 whole entry, looked up): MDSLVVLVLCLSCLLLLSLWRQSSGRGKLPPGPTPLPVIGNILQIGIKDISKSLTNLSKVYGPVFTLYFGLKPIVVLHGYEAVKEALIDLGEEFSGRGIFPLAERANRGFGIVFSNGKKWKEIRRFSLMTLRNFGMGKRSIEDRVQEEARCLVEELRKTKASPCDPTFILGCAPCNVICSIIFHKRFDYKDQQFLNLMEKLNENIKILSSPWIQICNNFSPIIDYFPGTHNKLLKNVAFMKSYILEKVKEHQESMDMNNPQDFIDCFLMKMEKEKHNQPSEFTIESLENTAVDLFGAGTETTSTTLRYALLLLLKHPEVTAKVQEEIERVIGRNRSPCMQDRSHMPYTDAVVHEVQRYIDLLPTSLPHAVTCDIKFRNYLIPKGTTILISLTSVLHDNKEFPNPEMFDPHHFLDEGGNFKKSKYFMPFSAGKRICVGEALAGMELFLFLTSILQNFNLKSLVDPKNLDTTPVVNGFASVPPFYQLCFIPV
Cytochrome P450 3A4 (Homo sapiens), sequence (P08684 whole entry, looked up): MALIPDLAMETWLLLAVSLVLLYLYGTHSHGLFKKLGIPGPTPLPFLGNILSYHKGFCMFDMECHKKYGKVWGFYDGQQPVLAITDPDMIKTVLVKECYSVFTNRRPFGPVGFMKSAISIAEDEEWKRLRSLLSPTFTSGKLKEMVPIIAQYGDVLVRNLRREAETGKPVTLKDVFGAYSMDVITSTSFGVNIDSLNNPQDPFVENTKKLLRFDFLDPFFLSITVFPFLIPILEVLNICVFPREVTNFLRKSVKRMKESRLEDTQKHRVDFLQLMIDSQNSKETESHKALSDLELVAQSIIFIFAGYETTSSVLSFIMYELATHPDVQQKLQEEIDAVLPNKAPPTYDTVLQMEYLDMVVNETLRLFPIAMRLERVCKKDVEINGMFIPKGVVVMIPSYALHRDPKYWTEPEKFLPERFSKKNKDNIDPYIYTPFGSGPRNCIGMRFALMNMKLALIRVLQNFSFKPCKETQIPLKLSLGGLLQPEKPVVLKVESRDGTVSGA
Cytochrome P450 2D6 (Homo sapiens), sequence (P10635 whole entry, looked up): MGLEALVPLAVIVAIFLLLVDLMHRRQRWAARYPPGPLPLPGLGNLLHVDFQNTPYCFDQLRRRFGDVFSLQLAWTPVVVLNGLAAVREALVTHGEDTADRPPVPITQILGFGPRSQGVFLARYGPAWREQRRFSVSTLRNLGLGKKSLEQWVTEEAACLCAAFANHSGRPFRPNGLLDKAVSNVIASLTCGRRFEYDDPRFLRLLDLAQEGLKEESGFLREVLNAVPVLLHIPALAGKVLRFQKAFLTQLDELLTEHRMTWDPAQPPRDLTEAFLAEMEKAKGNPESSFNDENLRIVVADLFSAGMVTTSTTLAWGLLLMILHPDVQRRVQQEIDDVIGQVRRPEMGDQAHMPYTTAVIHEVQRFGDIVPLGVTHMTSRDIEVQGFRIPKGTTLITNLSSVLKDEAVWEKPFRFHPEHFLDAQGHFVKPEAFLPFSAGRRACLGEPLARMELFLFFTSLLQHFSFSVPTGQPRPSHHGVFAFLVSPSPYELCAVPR
Cytochrome P450 1A2 (Homo sapiens), sequence (P05177 whole entry, looked up): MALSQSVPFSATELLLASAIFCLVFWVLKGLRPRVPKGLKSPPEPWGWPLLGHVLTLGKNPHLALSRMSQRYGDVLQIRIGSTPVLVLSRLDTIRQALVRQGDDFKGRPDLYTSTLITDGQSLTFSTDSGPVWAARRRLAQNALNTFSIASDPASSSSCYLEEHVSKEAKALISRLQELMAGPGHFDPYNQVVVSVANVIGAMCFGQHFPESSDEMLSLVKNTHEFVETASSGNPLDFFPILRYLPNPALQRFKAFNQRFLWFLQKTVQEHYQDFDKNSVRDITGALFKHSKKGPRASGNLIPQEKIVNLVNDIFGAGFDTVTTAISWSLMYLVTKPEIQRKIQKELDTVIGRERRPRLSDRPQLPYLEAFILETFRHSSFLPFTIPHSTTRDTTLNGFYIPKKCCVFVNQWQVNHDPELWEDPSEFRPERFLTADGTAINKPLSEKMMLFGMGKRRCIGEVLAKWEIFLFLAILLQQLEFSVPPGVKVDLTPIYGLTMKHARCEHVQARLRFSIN

On to `O=C(N[C@H](c1ccccc1)[C@@H]1CN2CCC1CC2)c1c(Cl)ccc(C(F)(F)F)c1Cl`, for which the Potency in experiment [1] was 49.3 µM (active); in [2], 55.3 µM (active); in experiment [4], 2.56 µM (active); in experiment [6], 39.5 µM (active). The Potency result in experiment [3] and in experiment [5] was “inactive” in each case.

In the case of `ClCc1ccccc1`, the Potency result in [1], in experiment [7], in experiment [8], in [9], in experiment [10] and in experiment [11] was “inactive” in each case. Moreover, the Potency result in experiment [12], in [13], in experiment [14], in experiment [5], in [6] and in [15] was “inactive” each time. The Potency in experiment [3] was 60.8 µM (active).

Regarding `CCOS(C)(=O)=O`, the Potency entry in [7], in experiment [8], in experiment [9], in experiment [2], in experiment [3] and in experiment [10] was “inactive” in each case. Besides, the Potency entry in experiment [11], in experiment [12], in experiment [13], in experiment [16], in experiment [14] and in experiment [5] was “inactive” in each case. In addition, the Potency result in [6] and in [15] was “inactive” in each case.

Regarding `C#CCOC(C(=O)OCCN(C)C)(c1ccccc1)c1ccccc1`, the Potency result in experiment [1], in experiment [8], in experiment [2], in experiment [19] and in experiment [5] was “inactive” each time. Moreover, the max activation in experiment [17] was -6.97% (inactive). For the same compound, the Potency is 15.8 µM (active) in [18], 3.47 µM (active) in [4], 1.95 µM (active) in experiment [16] and 2.19 µM (active) in [14].

With `COc1c(C(C)(C)C)cc([N+](=O)[O-])c(C)c1[N+](=O)[O-]`, the Potency result in experiment [1], in experiment [7], in [8], in [9], in experiment [2] and in experiment [11] was “inactive” each time. The Potency entry in [13] and in experiment [15] was “inactive” throughout. For the same compound, the Potency in experiment [3] was 9.61 µM (active); in experiment [16], 28.1 µM (active); in [5] it was 1.77 µM (active).

In the case of `Clc1ccc(C2(Cn3cncn3)CC(Br)CO2)c(Cl)c1` (configuration not stated), the Potency result in experiment [7], in experiment [9], in [10], in [11] and in experiment [13] was “inactive” throughout. The Potency in [3] is 24.2 µM (active); in experiment [4], 31.5 µM (active); in experiment [16] it was 0.177 µM (active); in [14], 5 µM (active); in experiment [5], 31.5 µM (active); in experiment [15] it was 0.126 µM (active).

For the compound `CN(C)c1ccc(N(C)C)cc1`, the Potency result in experiment [7], in [2] and in experiment [6] was “inactive” each time. The Potency in experiment [10] is 40 µM (active); in [12], 40 µM (active); in experiment [4] it was 20.1 µM (active); in [16] it was 7.99 µM (active); in [14] it was 20.1 µM (active); in [5] it was 40 µM (active). The Potency in experiment [15] is 35.7 µM (active).

As for `CCn1cc[n+](C)c1`, the Potency result in experiment [1] was “inactive and 54.5 µM (active)”; in experiment [3], “inactive and 48.6 µM (active)”; in [4], “inactive and 507 nM (active) and 34.7 µM (active)”; in experiment [16], “inactive and 40.3 µM (active) and 79.5 µM (active)”; in experiment [14], “inactive and 32 µM (active)”; in experiment [5] it was 35.5 µM (active) and inactive and 39 µM (active). Also, in [6], the Potency result is “inactive and 24.8 µM (active)”. Moreover, the Potency entry in [7], in experiment [8], in [9], in [2] and in experiment [15] was “inactive” in each case.

These data come from PubChem BioAssay (Tox21).
